Compound activity deposited in PubChem by National Center for Advancing Translational Sciences (NCATS).
The list is not random: actives were taken first. Their share in the collection is about 19%.
TDP1 cell CPT: growth inhibition of DT40 Tdp1-/-;hTDP1 cells with camptothecin (screen for TDP1 inhibitors) | Potency, µM (doses to about 46.2 µM), for inactives: at the top dose activity change, negative = growth inhibition, actives largely listed as inhibitors | actives 12% (n = 420,000) | AID 686979 | chicken DT40 Tdp1-/-;hTDP1 cells + 20 nM CPT, ATP luminescence, 48 h; also: potency is read from the fitted curve at half-maximal effect; nearly all actives have a fitted effect of over 55% in size
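Chicken DT40 Tdp1-/- cells stably complemented with human TDP1 were seeded at 400 cells/well in medium containing 20 nM camptothecin, exposed to pin-transferred compounds, and grown at 37 °C for at least 48 hr. Viability was read as ATP luminescence.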
ELG1 DNA repair: ELG1-dependent DNA repair inhibition; HEK293T ELG1-luciferase reporter, luminescence, 16 h; DNA damage induced by 5-fluorouridine; Potency, µM (highest dose often 46.1 µM), without a hit: at the highest dose activity change, negative = inhibition, actives largely listed as inhibitors; actives 2.3% (n = 330,000); AID 504467; also: potency is read from the fitted curve at half-maximal effect; nearly all actives have a fitted effect of over 55% in size
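Quantitative HTS, concentration-response format. 2,000 cells/well co-treated with 5-fluorouridine and compound, 16 hr in 5% CO2 at 37 °C; ONE-Glo luminescence read after 30 min.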
HT1080 IDH1KD tx: kills HT-1080 cells with IDH1 knockdown | HT-1080 IDH1 knockdown viability, ATP luminescence, 48 h | Potency, µM (series often up to 46.1 µM), without a hit: top-dose activity, negative = toxicity, most hits filed as cytotoxic | actives 2% (n = 360,000);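 also: potency is read from the fitted curve at half-maximal effect; 0% = DMSO wells and -100% = cell-free medium wells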
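In this qHTS, HT-1080 cells depleted of IDH1 are exposed for 48 h at 37 °C to compound titrations. Toxicity is scored from CellTiter-Glo luminescence, with DMSO as full viability and medium alone as none.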
HT1080-NT tox: kills 2HG-producing HT-1080-NT fibrosarcoma cells; HT-1080-NT fibrosarcoma viability, CellTiter-Glo ATP luminescence, 48 h; Potency, µM (doses to about 46.1 µM), without a hit: top-dose activity, negative = less viability, hits mostly cytotoxic; actives 1.6% (n = 360,000); AID 686970;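 also: NT is the 2HG producing partner of a matched IDH1 knockdown line; potency is read from the fitted curve at half-maximal effect; 0% = DMSO-treated cells and -100% = media-only wells without cells; nearly all actives have a fitted effect of over 55% in size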
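Viability by CellTiter-Glo luminescence after 48 h compound exposure at 37C of HT-1080-NT cells (750/well, RPMI, 5% FBS). % activity scaled between DMSO wells and medium-only wells, then curve-fitted and categorized by curve class.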
TDP1 cell noCPT: qHTS for Inhibitors of human tyrosyl-DNA phosphodiesterase 1 (TDP1): qHTS in cells in absence of CPT. AID 686978, 2013. Potency, µM (titrated, usually from 46.2 µM), for inactives: at the highest dose activity change, negative = growth inhibition, actives largely listed as inhibitors. actives 15% (n = 420,000). DT40 Tdp1-/- hTDP1 cells, no CPT, ATP luminescence, 48 h; also: potency is read from the fitted curve at half-maximal effect; nearly all actives have a fitted effect of over 55% in size
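No-CPT arm: Tdp1-/-;hTDP1 DT40 cells (400/well) plus compounds, incubated ≥48 hr at 37 °C. Readout CellTiter-Glo luminescence.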
IL1B secr inh: inflammasome signaling inhibition, IL-1 beta readout; THP-1 LPS/ATP IL-1B secretion, AlphaLISA, 16 h; active compounds read low; activity change, % at 57.5 µM; actives 4.7% (n = 360,000); AID 743279; in the data active = activity change below about -50%; inconclusive = mostly about -30% to -49%
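Secreted IL-1B measured by AlphaLISA bead assay after 16 h compound exposure of THP-1 cells; compounds (final up to 57.5 uM) added 1 h before LPS (250 ng/mL) and ATP (1.25 mM) stimulation; lower signal means less secretion.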
Starred values were filed as active, the others as inactive; ? = inconclusive; . = no result shown; [ ] = remark or other dose. Unless noted, calls follow the shape of the dose curve; as a rule, active = well fitted curve in the direction sought with a large enough effect; inconclusive = small, poorly fitted or top-dose-only effect, or another doubt; inactive = no such curve, though single readings can be large; an effect the other way counts as inactive or inconclusive. Unless noted, % is scaled to controls: 0 for no effect and ±100 for the full control effect.

SMILES	TDP1 cell CPT	ELG1 DNA repair	HT1080 IDH1KD tx	HT1080-NT tox	TDP1 cell noCPT	IL1B secr inh
c1coc(C2=Nc3cccc4cccc(c34)N2)c1	14.6µM*	11.3%	-2.1%	-5.6%	23.1µM*	?
CC1(C(=O)Nc2ccccc2Cc2ccccc2)CCN1CCc1ccccc1 (stereo unspecified)	?	.	?	?	?	8.5
CN1CCc2c(sc3c2c(=O)n(-c2ccc(Cl)cc2)c2nncn32)C1	?	1.6%	17.1%	12.1%	?	-19.0
CCN(CCO)c1nc(N2CCCCC2)c2cnn(C)c2n1	-22.7%	-10.0%	-5.5%	2.0%	?	13.7
CSc1nc(N)c2ncn([C@H]3O[C@H](COP(=O)(O)OP(=O)(O)OP(=O)(O)O)[C@@H](O)[C@@H]3O)c2n1	-0.4%	.	.	.	?	.
COc1cccc(Oc2ncnc(N)c2[N+](=O)[O-])c1	2.6%	-13.9%	-1.7%	-0.1%	-11.2%	?
Cc1ccc(CNC(=O)c2sc3nc[nH]c(=O)c3c2C)cc1	-10.6%	.	.	.	-19.7%	.
CN(CC(=O)Nc1cccc(F)c1)CC(=O)Nc1cccc(S(=O)(=O)N2CCCCC2)c1	?	?	-12.8%	-14.8%	20.6µM*	-22.6
Cc1cccc(Sc2c([N+](=O)[O-])ncn2C)n1	-5.0%	?	1.5%	-0.6%	-15.1%	0.0
Cc1ccc(-n2nc3c(=O)n(CCCC(=O)NCc4ccccc4C)nc(C)c3c2C)cc1	20.6µM*	-29.9%	8.4%	-8.5%	20.6µM*	-25.3
CCCc1cc2c(=O)c(-c3cscn3)c(C(=O)OCC)oc2cc1O	-3.9%	18.2%	11.3%	?	2.6%	19.4
O=C(Nc1ccc2c(c1)CCCN2C(=O)c1cccs1)c1cccc(C(F)(F)F)c1	13µM*	.	.	.	9.2µM*	.
CCN(CC)CCN(Cc1cc2cc3c(cc2[nH]c1=O)OCCO3)C(=O)NC1CCCCC1	?	?	2.0%	-13.3%	?	-22.9
COc1ccccc1-c1ccc([C@@H]2C[C@H]3[C@@H](CN2)CON3C)cc1	-19.3%	.	-3.3%	-4.5%	-30.0%	-4.4
COCC(C)N=C1NN=C(c2c[nH]c3ccccc23)CS1 (stereo unspecified)	-16.3%	?	-7.1%	1.3%	-21.0%	-79.7*
COCCCNC(=O)c1cc(-c2cccnc2)nc2ccc(S(=O)(=O)N3CCC(C)CC3)cc12	-13.8%	.	.	.	0.0%	.
O=C(CC1C(=O)NCCN1Cc1ccc(-c2ccccc2)cc1)NCC1CC1 (stereo unspecified)	-4.1%	3.2%	-8.1%	-3.9%	?	-54.4*
COc1ccccc1-c1nnc(NC(=O)c2ccc3c(c2)OCO3)s1	2.31µM*	-5.0%	?	-20.1%	2.06µM*	0.0
COc1ccccc1NC(=O)N(C)C[C@@H]1OCc2cnnn2CCCC(=O)N([C@H](C)CO)C[C@H]1C	-17.3%	.	10.1%	-1.9%	-15.8%	16.1
CCSc1nc(=O)c2c(n1C)NC(=O)CC2c1ccc(O)cc1OC (stereo unspecified)	6.6%	.	.	.	0.5%	.
N#CC1(c2ccccc2)CCN(S(=O)(=O)c2ccc(OC(F)(F)F)cc2)CC1	-21.7%	?	-8.4%	-11.0%	14.6µM*	-12.1
Cc1cccc(-c2noc(CN(C3CCCCC3)S(=O)(=O)c3ccc(F)cc3)n2)c1	20.6µM*	.	.	.	14.6µM*	.
CC(=O)Nc1ccc(Nc2ncnc3c2cnn3-c2ccccc2)cc1	?	?	-0.6%	-7.9%	?	-16.4
CN(C)CCCNc1nccc(N2CCN(C)CC2)n1	-25.7%	.	.	.	-13.3%	.
COc1ccc(NC(=O)C2CCN(C(=O)Nc3ccccc3)CC2)cc1S(=O)(=O)N(C)C	-16.3%	?	8.9%	0.2%	2.0%	-1.3
SMILES	TDP1 cell CPT	ELG1 DNA repair	HT1080 IDH1KD tx	HT1080-NT tox	TDP1 cell noCPT	IL1B secr inh
COc1ccc(N(C(=O)c2snc(C(N)=O)c2N)C(C(=O)NC2CCCCC2)c2ccc(F)cc2)c(OC)c1 (stereo unspecified)	2.91µM*	?	-0.3%	-7.1%	?	-21.8
Cc1ccc(CNC(=O)c2ccc3c(=O)c(O)c(-c4ccc(C)cc4)[nH]c3c2)cc1	4.11µM*	-29.5%	10.4%	6.9%	6.51µM*	57.1
COc1ccc(CCNC(=O)c2ccc3c(c2)N(Cc2ccc(C)cc2)CCS3)cc1OC	18.4µM*	?	-9.4%	-9.0%	16.4µM*	-14.3
CCC1CCCCN1S(=O)(=O)c1ccc(NC(=O)c2snnc2C)cc1 (stereo unspecified)	?	?	-22.5%	-1.1%	?	?
COc1ccc(CCNC(=O)c2ccc3ccccc3n2)cc1	-29.1%	?	2.3%	-0.6%	-27.8%	-12.1
Cc1cccc(NC(=O)C(=O)NCC(c2cccnc2)N2CCN(Cc3ccccc3)CC2)c1 (stereo unspecified)	23.1µM*	.	.	.	16.4µM*	.
Cc1ccc2c(c1)N(C(=O)N1CCC(C(=O)NCCC3=CCCCC3)CC1)CC(C)O2 (stereo unspecified)	?	.	.	.	18.4µM*	.
Cc1cccc(CSc2nc3ccncc3n2CC(=O)Nc2cc(C)cc(C)c2)c1	?	-2.2%	-29.2%	-22.4%	?	0.0
CCOC(=O)C1=CC[C@@H](c2ccccc2)N(S(=O)(=O)c2ccc(C)cc2)[C@H]1c1ccccc1C	13µM*	.	-1.8%	-0.7%	9.2µM*	13.1
CCN(C(=O)CSc1nc2ccccc2n1CC(=O)NCc1ccc(OC)cc1)c1ccccc1	?	.	.	.	23.1µM*	.
CC1(C)CC(=O)C(/C=N/n2cnc3ccccc3c2=O)=C(O)C1	-10.5%	13.3%	16.0%	18.9%	-11.7%	0.4
CC(=O)c1c(C)[nH]c(C(=O)Nc2cc(C)cc(C)c2)c1C	-4.8%	?	7.8%	?	?	-16.5
